From PubChem BioAssay (NCI)
This is part of a sample that, as a whole, favours compounds with a hit. Of some 79,000 tested, about 15% had one in any assay. Rule as the data show it: active = growth inhibition above about 70%; inactive = the rest.

Legend:
[1] = NCI Yeast Anticancer Drug Screen. Data for the rad50 strain (AID 155);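 also: 0% = growth of vehicle-only cultures of the same strain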; conditions: S. cerevisiae rad50 strain growth inhibition; at 50.0 µM; hits give high values
Procedure, shortened: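 Genetically altered yeast (DNA repair pathway); compound treatment; growth inhibition vs vehicle ctrl.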

[2] = NCI Yeast Anticancer Drug Screen. Data for the mec2-1 strain (AID 157); conditions: S. cerevisiae mec2-1 strain, at 50.0 µM, hits give high values
Procedure, shortened: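 Strain: mec2-1 (DNA repair/cell cycle alteration). Compound exposure, then growth measured; inhibition expressed relative to vehicle.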

[3] = NCI Yeast Anticancer Drug Screen. Data for the sgs1 mgt1 strain (AID 161);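 also: 0% = growth of cultures given vehicle only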; conditions: S. cerevisiae sgs1 mgt1 strain, at 50.0 µM, hits give high values
Procedure, shortened: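 Read-out: growth inhibition vs vehicle controls. Cells: mutant yeast strain deficient in DNA damage repair.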

[4] = NCI Yeast Anticancer Drug Screen. Data for the cln2 rad14 strain (AID 165);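 also: 0% = growth equal to vehicle treated cultures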; conditions: S. cerevisiae cln2 rad14 strain, at 50.0 µM, hits give high values
Procedure, shortened: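 Compounds are applied to the cln2 rad14 yeast strain, and growth is then compared with that of vehicle-treated cultures to give inhibition.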

[5] = NCI Yeast Anticancer Drug Screen. Data for the mlh1 rad18 strain (AID 175); conditions: S. cerevisiae mlh1 rad18 strain growth inhibition; at 50.0 µM; hits give high values
Procedure, shortened: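 Read-out is yeast growth inhibition, calculated against vehicle-only controls. The compound was applied to a strain engineered with DNA damage repair alterations.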

[6] = NCI Yeast Anticancer Drug Screen. Data for the bub3 strain (AID 167); conditions: S. cerevisiae bub3 mutant strain, at 50.0 µM, hits give high values
Procedure, shortened: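 Yeast carrying a defined mutation is treated with each compound, and growth is compared with that of vehicle-exposed cells to give inhibition.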

Measured: growth inhibition

CC(=O)Nc1ccc(Cc2ccc(Cl)cc2)cc1
inactive: [1] 5.6% | [2] 0.7% | [3] 5.7% | [4] 10.8% | [5] -2.6%

CN(C)CCNC(=O)c1cccc2c1Oc1cccc([N+](=O)[O-])c1O2
inactive: [1] -12.7% | [2] -14.1% | [3] -9.85% | [4] 14.4% | [5] -34.3%

O=C(NN1C(=O)C(Cl)C1c1ccccc1Cl)c1ccccc1O (stereo unspecified)
inactive: [1] -48.1% | [2] -35.9% | [3] -49.1% | [4] -5.55% | [5] -36%

CCCCSCCOC(=O)C1C2CCC(O2)C1C(=O)O (stereo unspecified)
inactive: [1] 19.5% | [2] -3.85% | [3] 0.1% | [4] 13.4% | [5] 13.8%

CCOC(=O)c1nc(N)c2c(CC#N)nn(C)c2n1
inactive: [1] 2.35% | [2] -15.4% | [3] 8.3% | [4] -9.75% | [5] -16.4%

O=C(O)CC1C(=O)OC2C3COC(=O)c4cc(O)c(O)c(O)c4-c4c(cc(O)c(O)c4O)C(=O)OC2C(OC(=O)c2cc(O)c(O)c4c2C1C(O)C(=O)O4)C(OC(=O)c1cc(O)c(O)c(O)c1)O3 (stereo unspecified)
inactive: [1] 24.4% | [2] 2.8% | [3] 22.4% | [4] 5.15% | [5] -6.15%

Cc1cc(C)n2ncnc2n1
inactive: [1] 16.9% | [2] -22.6% | [3] 7.9% | [4] 4.15% | [5] 5.35%

NCCCNC1CCCCC1
inactive: [1] 8.8% | [2] -27.9% | [3] 2.55% | [4] -0.45% | [5] 12.8%

CCOC(=O)/C=C\[C@H]1OC(C)(C)O[C@H]1[C@H](O)[C@H]1COC(C)(C)O1
inactive: [1] -22.3% | [2] -14.1% | [3] -15.4% | [4] 38% | [5] -9.6%

COc1cc(C(=O)O)c(O)c(OC)c1OC
inactive: [1] 0.2% | [2] 0.9% | [3] -8.4% | [4] -36.1% | [5] 3.4%

Brc1cccc(-c2nnc(-c3ccc4ccccc4c3)o2)c1
inactive: [1] -5.85% | [2] -29.5% | [3] 6% | [4] 11.4% | [6] -9% | [5] -2.25%

COC1OC(CO)C(OC(C)=O)C(OC(C)=O)C1OC(C)=O (stereo unspecified)
inactive: [1] -2.05% | [2] 16.5% | [3] 2.9% | [4] -14.5% | [5] 1.8%

O=C(O)/C(=C/c1ccccc1[N+](=O)[O-])c1ccccc1
inactive: [1] 40.1% | [2] -16.1% | [3] 20.5% | [4] 17.5% | [5] -12.7%

CCN1C(=O)/C(=C\c2ccccc2)N=C1C
inactive: [1] 2.45% | [2] -7.35% | [3] 5.55% | [4] -58% | [5] -42%

COc1cc([N+](=O)[O-])c(OC)cc1Nc1ccccc1C(=O)O
inactive: [1] 13.1% | [2] -12.8% | [3] 22.1% | [4] 18.2% | [5] 16%

O=c1oc2ccccc2cc1-n1nnc2cc([N+](=O)[O-])ccc21
inactive: [1] 39% | [2] 24.1% | [3] 25.8% | [4] -25.6% | [5] 26.8%

CC(=O)OC(NC(=O)c1cc(C)cc(C)c1)c1ccncc1 (stereo unspecified)
inactive: [1] -2.05% | [2] -3.05% | [3] -0.75% | [4] -8.1% | [5] 1.25%

O=C(CC/C=C(/CS(=O)(=O)c1ccccc1)S(=O)(=O)c1ccccc1)c1ccccc1
inactive: [1] 20.3% | [2] -15.1% | [3] -5.75% | [4] -24.1% | [5] 13.4%

O=C(Oc1ccc(OC(=O)c2ccccc2)c(C2CCCCCC2)c1)c1ccccc1
inactive: [1] 32.9% | [2] -1.75% | [3] 25.1% | [4] 14.3% | [5] 9%

CCOC(=O)c1cccc2ncccc12
inactive: [1] -1.6% | [2] 9.35% | [3] -2.8% | [4] -28.2% | [5] 10.8%

Cc1ccc(-c2c3c(n(C4OC(CO)C(O)C(O)C4O)c(=S)c2C#N)CC(C)(C)CC3=O)cc1 (stereo unspecified)
inactive: [1] 23.5% | [2] 13.7% | [3] -4.45% | [4] -8.95% | [5] 11.8%

C=C1C(=O)O[C@@H]2/C=C(\C)CC/C=C(/COC(C)=O)C[C@@H](OC(C)=O)[C@@H]12
inactive: [1] 7.4% | [2] -28.2% | [3] 20.1% | [4] 0.35% | [5] -30.1%

Cc1cc2c(=O)[nH]cnc2[nH]1
inactive: [1] -5.6% | [2] -1.35% | [3] -16.7% | [4] 4.45% | [5] -1.15%
